A selection: hits, their analogues and other compounds. The true share with any hit is near 3.1%.
BoNT-F LC inh = BoNT/F light chain protease inhibitors, primary screen, biochemical, flow cytometry, MLPCN library. Botulinum neurotoxin type F light chain protease (Clostridium botulinum). Multiplex microsphere protease cleavage assay. inhibition, % at 10 µM. 360,000 compounds, 0.22% hits. AID 588497, 2011; in the data active = inhibition above about 35%, passing the limit was not always enough; inconclusive = no clear call, values can overlap the other calls; note: plate controls were buffer without enzyme for full effect and enzyme alone for no effect
Autofluor counter = counter-screen for toxin protease inhibitors: compound fluorescence. compound autofluorescence counterscreen, microsphere flow cytometry; stronger effect = higher value. fluorescence intensity (no concentration beside the values). 360,000 compounds, 3.1% hits. AID 624483; in the data active = fluorescence intensity above about 16000; inconclusive = no clear call, values can overlap the other calls
Anthrax LF prot = Bacillus anthracis LF protease inhibitors, primary screen, biochemical, multiplex microsphere, MLPCN library. Lethal factor (Bacillus anthracis), P15917. multiplex microsphere protease cleavage assay. inhibition, % at 10 µM. 360,000 compounds, 0.12% hits; note: plate controls were buffer without enzyme for full effect and enzyme alone for no effect
Target sequence (P15917 whole entry, looked up): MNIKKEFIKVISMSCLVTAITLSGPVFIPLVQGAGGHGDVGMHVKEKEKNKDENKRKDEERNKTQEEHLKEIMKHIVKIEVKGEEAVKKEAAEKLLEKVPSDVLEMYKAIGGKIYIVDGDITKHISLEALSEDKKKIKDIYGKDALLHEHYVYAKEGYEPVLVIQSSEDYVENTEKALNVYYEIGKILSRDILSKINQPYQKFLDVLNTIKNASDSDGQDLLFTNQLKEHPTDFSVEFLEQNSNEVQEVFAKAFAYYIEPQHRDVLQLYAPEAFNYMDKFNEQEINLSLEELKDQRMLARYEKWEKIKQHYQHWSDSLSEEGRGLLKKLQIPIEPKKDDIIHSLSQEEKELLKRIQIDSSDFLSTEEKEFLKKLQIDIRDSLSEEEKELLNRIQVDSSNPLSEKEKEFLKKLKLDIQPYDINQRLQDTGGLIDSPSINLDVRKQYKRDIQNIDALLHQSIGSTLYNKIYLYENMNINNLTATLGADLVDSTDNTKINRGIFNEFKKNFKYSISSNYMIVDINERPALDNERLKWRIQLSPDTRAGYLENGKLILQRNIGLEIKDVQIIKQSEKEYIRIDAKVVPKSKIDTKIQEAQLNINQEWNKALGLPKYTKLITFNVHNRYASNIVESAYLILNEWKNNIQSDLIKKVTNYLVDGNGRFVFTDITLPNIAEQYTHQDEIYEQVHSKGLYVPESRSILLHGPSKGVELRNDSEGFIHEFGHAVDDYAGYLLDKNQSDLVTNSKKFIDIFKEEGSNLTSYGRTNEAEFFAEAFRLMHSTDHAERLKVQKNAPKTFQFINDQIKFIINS
PriA SSB inh = inhibitors of Klebsiella pneumoniae PriA binding to SSB C-terminal tail, primary screen, biochemical, AlphaScreen; PriA–SSB C-terminal tail interaction (Klebsiella pneumoniae); AlphaScreen SSBct-PriA binding, biotinylated peptide; inhibition, % at 33 µM; 430,000 compounds, 0.6% hits; AID 1272365, 2023; in the data active = inhibition mostly above about 37%, no sharp cut-off; inactive = mostly below about 20%;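 note: plate controls were negative control peptide for no effect and reference peptide for full effect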
BoNT A protease = BoNT/A light chain protease inhibitors, primary screen, biochemical, flow cytometry, MLPCN library; Botulinum neurotoxin type A light chain protease (Clostridium botulinum A str. ATCC 3502); inhibition, % at 10 µM; AID 588499, 2011; multiplex microsphere protease substrate cleavage; 360,000 compounds, 0.17% hits; note: plate controls were buffer without enzyme for full effect and enzyme alone for no effect
An asterisk follows results filed as active; ? = inconclusive; · = no result given. Cut-off read from the data, not from the text of the source, unless noted: active = inhibition above about 30%; inconclusive = no clear call, values can overlap the other calls; inactive = below that.

SMILES	BoNT-F LC inh	Autofluor counter	Anthrax LF prot	PriA SSB inh	BoNT A protease
C=CCNC(=O)Nc1nc2c(C)c(Cl)ccc2s1	·	·	·	-5	·
O=C(CN1CCc2ccccc2C1)NCc1ccco1	3	19256*	-8	17	3
CSc1ccccc1C(=O)Nc1cc(C)nn1-c1nc2c(cnn2-c2ccc(F)cc2)c(=O)[nH]1	·	·	·	41*	·
CCN(CC)C(=O)c1ccc(NC(=O)Cn2nc(C)c3ccccc3c2=O)cc1	3	22310*	-4	7	?
CC[C@@H](C(=O)N1CC(c2nc(-c3cccc(C(F)(F)F)c3)no2)C1)c1ccccc1	·	·	·	-14	·
CCN(C(=O)CCCN1C(=O)/C(=C\c2cccs2)SC1=S)C1CCS(=O)(=O)C1 (stereo not given)	·	·	·	13	·
CN1C(=O)C(C)(C)COc2ccc(NC(=O)C3CC3)cc21	·	·	·	12	·
CC(C)N1CCc2c(sc(N)c2C#N)C1	4	19341*	24	6	25
CCN(CC)C(c1ccc(F)cc1)c1nnnn1C1CCCCC1 (stereo not given)	4	21991*	-1	-32	2
Cc1cc(-c2nnc(NC(=O)COc3ccc(Cl)cc3Cl)o2)nn1C	·	·	·	-14	·
Cc1nnc(NC(=O)CSc2nc3c(c(=O)n(C)c(=O)n3C)n2C(C)C)s1	4	4381	-1	-4	1
Cc1cc(C(=O)NC(C)c2ccc3c(c2)OCO3)cs1 (stereo not given)	-7	22313*	2	-10	?
C=CCn1c(SCC(=O)Nc2ccc(F)cc2F)nnc1-c1cnccn1	8	6030	-1	-2	-1
CCOc1ccc(NC(=O)C(C)Cn2nc(C)cc2C)cc1 (stereo not given)	·	·	·	12	·
COc1ccc(OC)c(NC(=O)CC2SC(=Nc3ccccc3)N(CCc3ccccn3)C2=O)c1 (stereo not given)	-4	2027	-1	0	1
O=C(Nc1nccs1)c1c[nH]c2ccccc2c1=O	·	·	·	-8	·
O=C(CN1CCC(C(=O)c2ccc(F)cc2)CC1)Nc1ccccc1	-1	19525*	0	3	1
CC(C)(C)C1=Nn2c(nnc2-c2ccccn2)SC1	-8	10222	-11	90*	-3
COC(=O)CC(NC(=O)c1ccco1)c1cccc2ccccc12 (stereo not given)	-47	5164	-4	-4	-1
CC(C)(C)c1ccc(-c2n[nH]c(=S)n2C2CCCC2)cc1	0	22762*	-4	-1	?
COc1ccc(NC(=S)N=C(Nc2ccc(C)cc2)c2ccccc2)cc1	·	·	·	46*	·
CCOc1ccc(NC(=O)c2csc3c2CCCC3)cc1	-6	5552	-3	115*	0
Cc1cc(OC2CCN(C(=O)c3csc(-c4ccccc4)n3)CC2)cc(=O)o1	·	·	·	-5	·
O=C(CSCc1ccc(F)cc1)N1CCN(c2ccccc2)CC1	-3	23909*	-1	-9	-5
O=C(Cc1nnc(-c2cccc(Br)c2)o1)NCc1cccc(C(F)(F)F)c1	·	·	·	-13	·
SMILES	BoNT-F LC inh	Autofluor counter	Anthrax LF prot	PriA SSB inh	BoNT A protease
COc1ccc(C)cc1Nc1n[n+](-c2ccccc2)c(-c2cc(OC)c(OC)cc2Br)s1	-22	3601	-9	58*	0
O=S1(=O)CCN(CCc2c[nH]c3ccccc23)CC1	-2	4420	2	-12	0
O=[N+]([O-])c1ccc(Cl)c(/C=N/N2CCN(Cc3ccccc3Cl)CC2)c1	1	2546	-4	·	-1
CN(C)c1nc(N2CCCCC2)ncc1NC(=O)c1ccccc1C(F)(F)F	·	·	·	-4	·
Cc1cc2cc(CNC(=O)Nc3c[nH]c4ccccc34)ccc2[nH]1	·	·	·	33*	·
CCOC(=O)N1CCN(CCC(=O)Nc2cc(C)ccc2C)CC1	9	3437	-14	-24	2
CCOC(=O)c1cc(NC(=O)c2ccccc2)c(=O)oc1-c1ccccc1	-5	?	-4	-5	-1
Cc1ccccc1Cn1c(Cc2ccccc2)nc2ccccc21	-6	24142*	0	-5	?
CCCN1CCCc2cc(CCNC(=O)c3c(OC)cccc3OC)ccc21	·	·	·	80*	·
Cc1occc1-c1nnc(SCc2nc3ccccc3c(=O)n2CC#N)n1C	-5	23590*	-1	1	0
COc1ccccc1NC(=O)NCCn1nc(-c2cccs2)n(C2CC2)c1=O	·	·	·	-1	·
CCOC(=O)Cn1c(=NC(=O)c2cc(-c3cccs3)nc3ccccc23)sc2cc(S(N)(=O)=O)ccc21	9	1977	2	-10	8

Screens (PubChem)
